The values that follow come from PubChem BioAssay (NCATS).

Unmarked numbers belong to inactive results. Inconclusive results are not listed. Active and inactive are the calls of the source. Unless noted, the call rests on the fitted dose curve; in most records, active means well fitted curve in the direction sought with a large enough effect; inconclusive means small, poorly fitted or top-dose-only effect, or another doubt; inactive means no such curve, though single readings can be large; an effect the other way counts as inactive or inconclusive. Where only a bound is given, the exact number is not on record here.

For test [1], the target named is Lysosomal acid glucosylceramidase (Homo sapiens) (UniProt P04062). Put plainly: Glucocerebrosidase-p2 (AID 348; in the data active means potency below about 10 µM; further: potency means the concentration at half of the fitted maximal effect). Conditions: purified GBA, blue fluorogenic substrate, 40 min. Summed up: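 Normal human glucocerebrosidase (0.2 nM) with blue fluorogenic substrate (80 uM final) in citrate/phosphate pH 5.9 with 10mM sodium taurocholate, 0.01% tween-20; 40 min RT, NaOH/glycine stop; fluorescence Ex 365/Em 440; AC50 from a titration from 0.6 nM upwards.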

Test [2] can be described thus: AP1 Signaling Pathway (AID 357; active means well fitted curve in either direction with a large enough effect, not every such curve was filed as active;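 further: ME-180 reporter cells stimulated with EGF at its EC50 level; on the % scale 0 is the no-effect control and ±100 the full control effect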). To be noted: ME-180 AP-1-bla reporter, EGF-induced, beta-lactamase ratio, 5 h; at 7.69 µM (top of the series) unless noted. In a few lines:
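In this screen, ME-180 cells in Opti-MEM with 0.5% dialyzed FBS received EC50 EGF and compound titrations for 5 h. AP-1 reporter beta-lactamase was detected via CCF4 ratio, giving AC50 for positive and negative modulators.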

For test [3], the target named is Cytochrome P450 1A2 (Homo sapiens) (UniProt P05177). Put plainly: p450-cyp1a2 (AID 410; calls by dose curve; further: potency means the concentration at half of the fitted maximal effect;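 on activity change, negative = inhibition: -100% = full effect of reference inhibitor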). To be noted: recombinant CYP1A2, luciferin-ME demethylation, luminescence; series mostly up to 57 µM. In a few lines:
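O-Demethylation of luciferin 6' methyl ether by human CYP1A2 is monitored as luciferase luminescence. Substrate sits at Km (100uM); enzyme is 20nM. Values are scaled to 57 uM furafylline as maximal inhibition.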

The nature of test [4]: Stat Signaling Pathway (AID 446; active means well fitted curve in either direction with a large enough effect, not every such curve was filed as active;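 further: ME-180 cervical cancer cells given 40 pM IL-6 alongside compound; SIE-controlled beta-lactamase reporter measured as 460/530 nm FRET emission ratio; on the % scale 0 is the no-effect control and ±100 the full control effect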). To be noted: ME-180 (cervical carcinoma) SIE beta-lactamase reporter, IL-6 stimulated, 5 h; at 7.69 µM (top of the series) unless noted. In a few lines: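 FRET read-out (405 nm excitation, 460/530 nm emission) of a beta-lactamase reporter under a STAT-inducible element in ME-180 cervical carcinoma cells. Cells with compound receive 40 pM IL-6 for 5 h. Values are normalised to AC90 stimulation and AC90 JAK-inhibitor controls.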

The target of test [5] is Glucocorticoid receptor (Homo sapiens) (UniProt P04150). Put plainly: GR-EFC Redistribution (AID 451; calls by dose curve; further: potency means the concentration at half of the fitted maximal effect). To be noted: CHO-K1 GR-EFC translocation, beta-gal luminescence, 2 h. Summed up: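 Translocation of GR-ED fusion to nuclear EA restores b-gal, read by luminescence after 1 h room-temperature detection. Engineered CHO-K1 biosensor cells, 1,000/well, exposed 2 h at 37 C to titrations up to 46 uM final.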

Test [6] concerns the target Mitogen-activated protein kinase 10 (Mus musculus) (UniProt Q61831). Nature of the test: JNK3 AlphaScreen Assay (AID 530; active means well fitted curve in either direction with a large enough effect, not every such curve was filed as active;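 further: kinase came from lysate of stimulated human HepG2 cells; signal reports phosphorylation of biotinylated GST-cJun 1-79 at Ser73 with 10 µM ATP; on the % scale 0 is the no-effect control and ±100 the full control effect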). To be noted: JNK3 lysate, c-Jun phosphorylation; series mostly up to 57.1 µM. In a few lines: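 qHTS titrations with 15 min compound pre-incubation before adding ATP (10 uM final). Read-out: AlphaScreen of Ser73-phosphorylated biotin-GST-cJun using HepG2 lysate JNK3 activated by IL-1β and TNFα.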

Test [7] has as its target 3',5'-cyclic-AMP phosphodiesterase 4B (Homo sapiens) (UniProt Q07343). Put plainly: qHTS Assay for Inhibitors of PDE-IV (AID 607; active means well fitted activation curve with a large enough effect in the main read-out, with a control signal flat, not every such curve was filed as active; further: % of control where 0% means no effect). Conditions: HEK293 ACTOne CNG channel cells, membrane potential fluorescence; series mostly up to 22.9 µM. Summed up:
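Cell-based read-out of cAMP via a modified cyclic nucleotide-gated channel and membrane potential dye (535/590 nm) in HEK293 cells expressing PDE4 endogenously. Compounds tested up to 22.9 uM final; 100 uM RO 20-1724 reference.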

For test [8], the target named is Cytochrome P450 3A4 (Homo sapiens) (UniProt P08684). Nature of the test: qHTS Assay for Inhibitors and Substrates of Cytochrome P450 3A4 (AID 884). Further: nearly all actives have a fitted effect of over 50% in size. Further: potency means the concentration at half of the fitted maximal effect. Conditions: recombinant CYP3A4, Luciferin-PPXE luminescence; series mostly up to 57.1 µM. In a few lines:
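Luminescent readout of luciferin produced by CYP3A4 (20 nM) dealkylation of Luciferin-PPXE, 25 uM (its KM). NADPH-driven reaction ran 60 min at RT after 10 min compound preincubation; data scaled to 57 uM ketoconazole as 100% inhibition.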
Background: qHTS replaces the single test concentration by a dilution series.

The target is the same in test [9]. Nature of the test: qHTS Assay for Activators of Cytochrome P450 3A4 (AID 885). Further: nearly all actives have a fitted effect of over 65% in size. Further: potency means the concentration at half of the fitted maximal effect. Conditions: recombinant CYP3A4, Luciferin-PPXE luminescence, 60 min; series mostly up to 57.1 µM. Summed up:
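Luminescent readout of luciferin formed from 25 uM Luciferin-PPXE (KM level) by 20 nM CYP3A4 in 200 mM KPO4, with 60 min NADPH-driven reaction at room temperature after 10 min compound exposure. Ketoconazole (57 uM) defined 100% inhibition.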

Test [10] deals with Cytochrome P450 2D6 (Homo sapiens) (UniProt P10635). Nature of the test: qHTS Assay for Inhibitors and Substrates of Cytochrome P450 2D6 (AID 891). Further: nearly all actives have a fitted effect of over 60% in size. Further: potency means the concentration at half of the fitted maximal effect. Conditions: recombinant CYP2D6, luciferin-ME EGE luminescence; series mostly up to 57.1 µM. Summed up: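 Luminescent read-out of luciferin formed by 5 nM human CYP2D6 demethylating 30 uM Luciferin-ME EGE (Km level) over 60 min at room temperature after NADPH regeneration addition. Data normalized to full inhibition by 1.43 uM quinidine.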

A short description of test [11]: Primary qHTS for small molecule stabilizers of the endoplasmic reticulum resident proteome: Secreted ER Calcium Modulated Protein (SERCaMP) assay (AID 1508630). Further: on the % scale 0 is the no-effect control and ±100 the full control effect. Conditions: SH-SY5Y GLuc-SERCaMP (Gaussia luciferase released on ER calcium loss) secretion, thapsigargin, luminescence; series mostly up to 38.4 µM. In a few lines:
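The SH-SY5Y reporter protocol was run at 3 concentrations up to 38.3 uM (primary) or 11 concentrations (follow-up): 16 h compound, 100 nM thapsigargin for 4 h, then extracellular luciferase luminescence.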

The target of test [12] is Glucocorticoid receptor (Homo sapiens) (UniProt P04150). Nature of the test: GR-GFP Redistribution (AID 450;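 active means compounds whose dose series gives a full or clear partial fitted curve of increased nuclear translocation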; further: potency means the concentration at half of the fitted maximal effect). Conditions: U2OS GR-GFP nuclear translocation, laser cytometry, 2 h.
Test [13] is described as follows: Confirmation and Secondary Assay for Modulators of Hemoglobin Beta Chain Splicing at IVS2 654 locus (AID 910).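 Further: HeLa cells stably carrying EGFP split by mutant beta-globin IVS2-654 intron; per-well total GFP intensity by laser scanning cytometry after 2-day treatment; % of control where 0% means no effect.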 To be noted: HeLa EGFP-654 splicing reporter, GFP fluorescence, 48 h; series mostly up to 38.3 µM. Summed up: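 Readout: per-well total peak green fluorescence (488 nm ex, 500–520 nm em) from objects 5–250 µm, reflecting correct splicing of an EGFP-654 reporter. Compounds were applied for 2 days at 37 °C to overnight-plated HeLa EGFP-654 cells; controls were DMSO and 500 nM IVS2-654 PNA.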

A short description of test [14]: Confirmation and Secondary Assay for Modulators of Hemoglobin Beta Chain Splicing at IVS2 705 locus (AID 930).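 Further: GFP fluorescence per well restored by corrected splicing of the IVS2-705 intron in EGFP; % of control where 0% means no effect.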 To be noted: HeLa EGFP-705 splicing reporter, GFP fluorescence, 48 h; series mostly up to 38.3 µM. In a few lines: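 Secondary splice-site specificity test uses HeLa expressing CMV-driven EGFP interrupted by IVS2-705; cells were treated 2 days at 37C with 500 nM antisense PNA as positive control.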

Test [15] concerns the target Ubiquitin carboxyl-terminal hydrolase 1 (Homo sapiens) (UniProt O94782). Put plainly: Inhibitors of USP1/UAF1: Pilot qHTS (AID 504865).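 Further: rhodamine fluorescence freed from ubiquitin-rhodamine substrate followed over time; top concentration of the series differs between compounds; on the % scale 0 is the no-effect control and ±100 the full control effect; nearly all actives have a fitted effect of over 35% in size.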 Conditions: purified USP1/UAF1, Ub-rhodamine cleavage fluorescence; series mostly up to 54.9 µM. Summed up: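 Enzyme-free wells gave the negative control, while test wells held 1nM USP1/UAF1 preincubated with compound for 15 min at room temperature. Ub-Rho at 150nM final started the reaction, and fluorescence at 480/540 nm was recorded kinetically.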

Test [16] deals with Cytochrome P450 2C9 (Homo sapiens) (UniProt P11712). Put plainly: qHTS Assay for Inhibitors and Substrates of Cytochrome P450 2C9 (AID 883). Further: on the % scale 0 is the no-effect control and ±100 the full control effect; nearly all actives have a fitted effect of over 60% in size. To be noted: recombinant CYP2C9, luciferin-H luminescence, 60 min; series mostly up to 57.1 µM. In a few lines:
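Luminescent read-out of deoxyluciferin hydroxylation, normalized to 57uM sulphaphenazole (AC100). Reaction: 10nM enzyme, 100uM Luciferin-H (equal to KM), 25mM KPO4, 10 min compound preincubation, then 60 min with NADPH regeneration, both at 37C.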

Test [17] concerns the target Cytochrome P450 2C19 (Homo sapiens) (UniProt P33261). Put plainly: qHTS Assay for Inhibitors and Substrates of Cytochrome P450 2C19 (AID 899). Further: on the % scale 0 is the no-effect control and ±100 the full control effect; nearly all actives have a fitted effect of over 60% in size. Conditions: recombinant CYP2C19, luciferin-H EGE luminescence; series mostly up to 57.1 µM. In a few lines: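 Luminescence readout of luciferin formed from 10uM Luciferin-H EGE (KM level) by 5 nM CYP2C19 in 50mM KPO4. 60 min NADPH-driven reaction at 37C after 10 min compound preincubation; data scaled to 57uM ketoconazole inhibition.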

Sequence of Cytochrome P450 1A2 (Homo sapiens) (P05177 whole entry, looked up): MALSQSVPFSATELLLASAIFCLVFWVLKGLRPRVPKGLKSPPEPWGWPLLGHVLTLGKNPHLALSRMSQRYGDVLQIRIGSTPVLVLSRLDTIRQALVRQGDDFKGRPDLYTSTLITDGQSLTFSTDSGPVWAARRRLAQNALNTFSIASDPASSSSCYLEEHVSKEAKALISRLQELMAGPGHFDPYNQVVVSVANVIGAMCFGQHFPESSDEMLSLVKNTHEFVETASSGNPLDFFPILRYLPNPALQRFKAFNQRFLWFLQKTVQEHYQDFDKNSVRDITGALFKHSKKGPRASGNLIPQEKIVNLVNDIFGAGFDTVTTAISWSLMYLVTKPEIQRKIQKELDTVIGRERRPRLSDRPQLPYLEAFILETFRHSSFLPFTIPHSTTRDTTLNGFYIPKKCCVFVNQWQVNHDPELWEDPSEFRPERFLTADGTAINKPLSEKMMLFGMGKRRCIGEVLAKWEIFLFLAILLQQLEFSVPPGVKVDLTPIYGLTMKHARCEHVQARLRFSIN
Sequence of Glucocorticoid receptor (Homo sapiens) (P04150 whole entry, looked up, the tested form may be a part): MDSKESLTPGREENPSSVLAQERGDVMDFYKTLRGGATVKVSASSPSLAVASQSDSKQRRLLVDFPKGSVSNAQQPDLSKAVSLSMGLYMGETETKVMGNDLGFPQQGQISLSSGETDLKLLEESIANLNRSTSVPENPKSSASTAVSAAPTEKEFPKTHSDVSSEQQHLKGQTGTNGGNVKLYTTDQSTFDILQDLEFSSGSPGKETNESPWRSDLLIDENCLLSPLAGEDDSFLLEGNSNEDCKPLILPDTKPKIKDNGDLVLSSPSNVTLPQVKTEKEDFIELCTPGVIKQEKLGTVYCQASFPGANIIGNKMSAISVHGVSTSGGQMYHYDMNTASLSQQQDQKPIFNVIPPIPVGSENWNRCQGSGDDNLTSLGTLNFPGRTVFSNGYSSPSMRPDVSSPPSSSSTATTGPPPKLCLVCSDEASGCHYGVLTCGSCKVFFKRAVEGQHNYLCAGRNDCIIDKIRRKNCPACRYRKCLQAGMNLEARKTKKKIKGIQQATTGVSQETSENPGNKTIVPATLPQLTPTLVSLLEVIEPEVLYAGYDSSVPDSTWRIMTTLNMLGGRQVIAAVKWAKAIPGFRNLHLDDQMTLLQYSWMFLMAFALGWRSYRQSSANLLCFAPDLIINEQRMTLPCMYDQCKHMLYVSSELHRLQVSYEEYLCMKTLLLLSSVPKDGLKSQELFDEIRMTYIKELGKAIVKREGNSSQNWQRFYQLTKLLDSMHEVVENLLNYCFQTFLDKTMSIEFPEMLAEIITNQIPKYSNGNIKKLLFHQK
Sequence of 3',5'-cyclic-AMP phosphodiesterase 4B (Homo sapiens) (Q07343 whole entry, looked up): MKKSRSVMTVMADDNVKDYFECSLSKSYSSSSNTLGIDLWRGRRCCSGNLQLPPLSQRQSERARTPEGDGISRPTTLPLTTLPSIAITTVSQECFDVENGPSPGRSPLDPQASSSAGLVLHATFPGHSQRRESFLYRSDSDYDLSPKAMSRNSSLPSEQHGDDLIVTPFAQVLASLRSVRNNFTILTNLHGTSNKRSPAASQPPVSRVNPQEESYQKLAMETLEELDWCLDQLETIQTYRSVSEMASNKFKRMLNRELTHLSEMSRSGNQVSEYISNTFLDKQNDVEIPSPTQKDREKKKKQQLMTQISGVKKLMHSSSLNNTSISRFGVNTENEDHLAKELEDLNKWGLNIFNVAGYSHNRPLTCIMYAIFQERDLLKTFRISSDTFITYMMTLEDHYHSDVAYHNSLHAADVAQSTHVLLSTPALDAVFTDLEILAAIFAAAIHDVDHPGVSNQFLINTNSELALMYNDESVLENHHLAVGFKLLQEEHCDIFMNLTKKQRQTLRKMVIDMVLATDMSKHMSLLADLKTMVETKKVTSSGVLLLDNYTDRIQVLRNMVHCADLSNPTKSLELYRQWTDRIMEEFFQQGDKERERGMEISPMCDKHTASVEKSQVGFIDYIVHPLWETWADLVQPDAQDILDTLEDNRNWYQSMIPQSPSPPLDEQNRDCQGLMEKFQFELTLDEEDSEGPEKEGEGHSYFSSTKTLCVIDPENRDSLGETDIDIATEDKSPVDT
Sequence of Cytochrome P450 2D6 (Homo sapiens) (P10635 whole entry, looked up): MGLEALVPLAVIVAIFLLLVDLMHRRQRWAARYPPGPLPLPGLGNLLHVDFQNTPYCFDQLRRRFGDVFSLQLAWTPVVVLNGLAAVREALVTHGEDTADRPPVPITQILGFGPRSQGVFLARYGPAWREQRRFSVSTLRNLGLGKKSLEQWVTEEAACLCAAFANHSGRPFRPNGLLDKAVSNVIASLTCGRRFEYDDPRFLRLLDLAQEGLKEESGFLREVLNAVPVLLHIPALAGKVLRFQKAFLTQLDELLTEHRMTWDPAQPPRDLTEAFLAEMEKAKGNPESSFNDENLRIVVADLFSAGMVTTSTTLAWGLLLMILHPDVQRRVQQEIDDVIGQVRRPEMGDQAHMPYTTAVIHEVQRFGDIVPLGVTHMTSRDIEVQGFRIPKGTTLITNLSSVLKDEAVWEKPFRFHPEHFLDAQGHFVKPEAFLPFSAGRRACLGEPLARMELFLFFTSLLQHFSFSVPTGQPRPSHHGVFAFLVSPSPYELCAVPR
Sequence of Cytochrome P450 3A4 (Homo sapiens) (P08684 whole entry, looked up): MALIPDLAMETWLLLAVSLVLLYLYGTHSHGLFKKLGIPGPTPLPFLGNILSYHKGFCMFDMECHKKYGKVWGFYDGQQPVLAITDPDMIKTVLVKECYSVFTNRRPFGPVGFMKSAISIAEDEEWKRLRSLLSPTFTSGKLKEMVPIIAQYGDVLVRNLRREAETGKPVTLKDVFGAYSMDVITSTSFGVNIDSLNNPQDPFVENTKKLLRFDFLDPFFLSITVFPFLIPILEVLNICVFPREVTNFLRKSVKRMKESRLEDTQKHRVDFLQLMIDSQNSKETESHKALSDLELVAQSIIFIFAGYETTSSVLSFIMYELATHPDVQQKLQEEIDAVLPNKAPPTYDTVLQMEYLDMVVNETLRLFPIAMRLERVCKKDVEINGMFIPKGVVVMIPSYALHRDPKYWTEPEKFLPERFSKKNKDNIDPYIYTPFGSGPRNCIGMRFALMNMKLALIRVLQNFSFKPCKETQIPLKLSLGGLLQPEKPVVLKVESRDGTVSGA
Sequence of Lysosomal acid glucosylceramidase (Homo sapiens) (P04062 whole entry, looked up): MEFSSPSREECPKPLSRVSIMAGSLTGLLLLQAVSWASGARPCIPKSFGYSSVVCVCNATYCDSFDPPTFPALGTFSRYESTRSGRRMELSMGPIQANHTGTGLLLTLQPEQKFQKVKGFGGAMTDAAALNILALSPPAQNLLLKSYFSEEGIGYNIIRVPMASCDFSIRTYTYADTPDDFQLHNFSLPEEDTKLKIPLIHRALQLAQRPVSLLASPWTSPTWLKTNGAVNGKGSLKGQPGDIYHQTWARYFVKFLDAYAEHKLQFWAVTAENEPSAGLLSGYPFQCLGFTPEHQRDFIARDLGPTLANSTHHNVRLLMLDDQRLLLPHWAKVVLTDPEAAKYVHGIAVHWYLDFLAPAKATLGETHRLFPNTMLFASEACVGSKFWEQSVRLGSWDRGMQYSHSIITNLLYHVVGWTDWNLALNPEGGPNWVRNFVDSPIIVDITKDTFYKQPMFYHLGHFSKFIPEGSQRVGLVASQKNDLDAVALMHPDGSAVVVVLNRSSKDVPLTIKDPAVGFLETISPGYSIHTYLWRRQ
Sequence of Cytochrome P450 2C19 (Homo sapiens) (P33261 whole entry, looked up): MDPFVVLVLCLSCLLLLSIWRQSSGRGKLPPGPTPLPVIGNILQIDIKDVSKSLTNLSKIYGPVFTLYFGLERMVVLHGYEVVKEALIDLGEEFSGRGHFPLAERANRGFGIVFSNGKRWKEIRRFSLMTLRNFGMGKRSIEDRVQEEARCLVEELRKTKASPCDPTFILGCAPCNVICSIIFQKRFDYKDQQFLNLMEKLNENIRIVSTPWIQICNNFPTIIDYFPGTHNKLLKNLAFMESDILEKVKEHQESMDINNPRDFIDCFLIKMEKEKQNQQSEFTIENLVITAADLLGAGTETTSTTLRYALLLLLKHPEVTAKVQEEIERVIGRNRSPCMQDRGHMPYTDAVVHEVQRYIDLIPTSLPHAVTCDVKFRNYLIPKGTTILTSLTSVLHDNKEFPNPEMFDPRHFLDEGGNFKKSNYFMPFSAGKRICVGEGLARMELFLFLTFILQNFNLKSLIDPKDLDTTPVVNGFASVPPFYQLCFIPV
Sequence of Cytochrome P450 2C9 (Homo sapiens) (P11712 whole entry, looked up): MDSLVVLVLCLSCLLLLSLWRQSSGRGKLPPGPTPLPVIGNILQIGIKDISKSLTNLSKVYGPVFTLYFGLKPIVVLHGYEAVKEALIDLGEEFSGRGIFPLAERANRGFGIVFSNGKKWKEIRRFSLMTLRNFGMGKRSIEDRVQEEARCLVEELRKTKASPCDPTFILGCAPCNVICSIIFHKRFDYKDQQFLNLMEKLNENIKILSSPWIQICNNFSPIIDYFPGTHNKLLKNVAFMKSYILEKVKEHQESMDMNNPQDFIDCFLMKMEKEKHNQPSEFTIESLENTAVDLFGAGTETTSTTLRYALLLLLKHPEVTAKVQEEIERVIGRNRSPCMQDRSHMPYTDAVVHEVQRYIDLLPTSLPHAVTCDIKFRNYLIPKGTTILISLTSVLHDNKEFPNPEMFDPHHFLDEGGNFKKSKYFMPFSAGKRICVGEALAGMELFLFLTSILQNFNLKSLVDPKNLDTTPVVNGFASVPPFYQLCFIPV

Turning to `CC(=O)N1CCC2(CC1)CCN(C(c1ccccc1)c1ccccc1)CC2`, the Potency in [1] was over 11.4 µM; in test [5], over 46 µM; in test [9], 25.1 µM (active); in test [10], 7.94 µM (active). Also, in [2], the activity change, negative = inhibition is -6.19%. In addition, the Potency result in test [3], in [6], in test [7] and in [8] was “inactive” each time. The activity, negative = inhibition in test [4] was -5.71%. Also, the outcome in [11] was inactive.

For `O=C(c1cc(C(F)(F)F)cc(C(F)(F)F)c1)N1CCC2(CCCN(Cc3ccncc3)C2)CC1`, the Potency is over 11.4 µM in [1] and over 46 µM in test [5]. Besides, in [2], the activity change, negative = inhibition is 7.96%. Also, the Potency entry in [3], in [6], in test [7] and in test [9] was “inactive” throughout. In addition, the activity, negative = inhibition in test [4] was -3.11%. In [11], the outcome was inactive.

For the molecule `Cc1cnc(CNc2nc(-c3ccc4c(c3)OCO4)nc3ccccc23)cn1`, the Potency in test [1] was over 11.4 µM; in test [3], 2 µM (active); in [12] it was over 46 µM; in test [5] it was over 46 µM; in [8] it was 0.794 µM (active). In test [2], the activity change, negative = inhibition is -3.88%. For the same molecule, the Potency entry in test [6], in test [9], in test [13] and in test [15] was “inactive” each time. The molecule was classed as inactive in test [14] and in [11].

Take `N#Cc1cccc(NC(=O)N2CCCC3(CCN(C(=O)c4cccc(F)c4)CC3)C2)c1`: the Potency is over 11.4 µM in test [1], 12.6 µM (active) in test [3] and over 46 µM in [5]. In test [2], the activity change, negative = inhibition is -6.98%. In test [4], the activity, negative = inhibition is -4.33%. Moreover, the Potency result in test [6], in test [7] and in test [9] was “inactive” in each case. In addition, in test [11], the outcome was inactive.

Take `COc1ccccc1CN1CC2(CCN(S(=O)(=O)c3ccccc3)CC2)C1`: the results for the Potency in [1] and in test [5] were over 11.4 µM and over 46 µM, respectively. Besides, the activity change, negative = inhibition in test [2] was 18.5%. Also, the Potency entry in test [3], in test [6], in test [7], in [16], in test [9] and in test [10] was “inactive” throughout. Further, the Potency entry in test [17] is “inactive”. In [4], the activity, negative = inhibition was 7.2%. For the same molecule, the outcome in test [11] was inactive.

On to `O=C(c1ccco1)N1CCC2(CCCN(c3ccncc3)C2)CC1`, for which the Potency in test [1] is over 11.4 µM; in [5], over 46 µM. Also, in [2], the activity change, negative = inhibition is -2.46%. For the same molecule, the Potency result in test [3], in [6], in test [7], in test [16], in test [10] and in test [17] was “inactive” each time. The activity, negative = inhibition in [4] was 3.15%. Also, the result in [11] was inactive.

In the case of `O=C(c1ccco1)N1CCC2(CCCN(c3ccccn3)C2)CC1`, the Potency in [1] is over 11.4 µM; in [3], 10 µM (active). In addition, in test [2], the activity change, negative = inhibition is -0.937%. Further, in [4], the activity, negative = inhibition is -3.59%. Further, the Potency result in test [6], in test [7] and in test [9] was “inactive” each time. Besides, in [11], the result was inactive.
